Experimental data from the supplement of paper PMC12494721.
Counter-ions that a name gives are not always drawn.

Key:
Conditions in all cases: incubation time: 27 h, anaerobic, 37 °C;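 for the amine columns active = adjusted P below 0.05 in both replicates with a change the same way and a mean fold change under 0.8 or over 1.25; inactive = the rest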
[1] = system: Clostridium sporogenes DSM 1664; experiment: growth (OD595) fold change vs plate DMSO controls (fold change (ratio)); higher = more growth
Summary of the method: (§1)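 The reported measure is growth: the fold change against the median of DMSO controls on the plate. Absorbance at 595 nm from anaerobic 96-well mGAM cultures grown for 27 h at 37 °C was blank-subtracted, corrected for background with 20 µM compound solutions in water, and converted to OD with a calibration factor of 5. Fold changes above 1.5 appear as NA, and values are the mean of 2 biological replicates.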

Escherichia coli IAI1 [2] = experiment: as above
Summary of the method: as §1

[3] = system: Klebsiella aerogenes DSM 30053; experiment: as above
Summary of the method: as §1

[4] = system: Ruminococcus gnavus DSM 108212; experiment: as above
Summary of the method: as §1

[5] = system: Klebsiella aerogenes DSM 30053; experiment: fold change of Histamine concentration vs plate DMSO controls (fold change (ratio)); higher = more amine produced, active = hit call of the paper (significant change in both replicates, either direction)
Summary of the method: (§2)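 Anaerobic mGAM cultures of four gut bacterial strains were grown at 37 °C for 27 h in 80 µL wells, starting at OD 0.1 before 1:1 dilution. Compounds were at 20 µM final (sweeteners 50 µM). Whole cultures were extracted with cold acetonitrile/methanol containing 0.1% formic acid and centrifuged. Amines were quantified by LC–triple-quadrupole MS (dynamic MRM) against external calibration curves and drift-corrected within batch. Each value is the fold change versus plate DMSO controls, averaged over 2 biological replicates.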

[6] = system: Clostridium sporogenes DSM 1664; experiment: fold change of Tryptamine concentration vs plate DMSO controls (fold change (ratio)); higher = more amine produced, active = hit call of the paper (significant change in both replicates, either direction)
Summary of the method: as §2

[7] = system: Ruminococcus gnavus DSM 108212; experiment: as above
Summary of the method: as §2

Escherichia coli IAI1 [8] = experiment: fold change of Putrescine concentration vs plate DMSO controls (fold change (ratio)); higher = more amine produced, active = hit call of the paper (significant change in both replicates, either direction)
Summary of the method: as §2

[9] = system: Klebsiella aerogenes DSM 30053; experiment: as above
Summary of the method: as §2

Escherichia coli IAI1 [10] = experiment: fold change of Cadaverine concentration vs plate DMSO controls (fold change (ratio)); higher = more amine produced, active = hit call of the paper (significant change in both replicates, either direction)
Summary of the method: as §2

[11] = system: Klebsiella aerogenes DSM 30053; experiment: as above
Summary of the method: as §2

[12] = system: Ruminococcus gnavus DSM 108212; experiment: fold change of 2-Phenylethylamine concentration vs plate DMSO controls (fold change (ratio)); higher = more amine produced, active = hit call of the paper (significant change in both replicates, either direction)
Summary of the method: as §2

SMILES | growth [1] | growth (Escherichia coli IAI1 [2]) | growth [3] | growth [4] | fold change of Histamine concentration [5] | fold change of Tryptamine concentration [6] | fold change of Tryptamine concentration [7] | fold change of Putrescine concentration (Escherichia coli IAI1 [8]) | fold change of Putrescine concentration [9] | fold change of Cadaverine concentration (Escherichia coli IAI1 [10]) | fold change of Cadaverine concentration [11] | fold change of 2-Phenylethylamine concentration [12]
C[C@H](N)[C@H](O)c1cccc(O)c1 [Metaraminol bitartrate] (20 µM) | 1.04 | 0.987 | 1.09 | 0.95 | 1.04 (inactive) | 1.05 (inactive) | 1.08 (inactive) | 1.02 (inactive) | 1.02 (inactive) | 0.982 (inactive) | 0.998 (inactive) | 1.12 (inactive)
COC(=O)C1=C(C)NC(C)=C(C(=O)OC2CCCN(Cc3ccccc3)C2)C1c1cccc([N+](=O)[O-])c1 (stereo not drawn) [Benidipine hydrochloride] (20 µM) | 1.1 | 1.23 | 1.02 | 0.864 | 0.929 (inactive) | 0.912 (inactive) | 0.983 (inactive) | 1.24 (inactive) | 1.02 (inactive) | 0.989 (inactive) | 1.02 (inactive) | 0.986 (inactive)
C=CC1=C(C(=O)O)N2C(=O)[C@@H](NC(=O)/C(=N\O)c3csc(N)n3)[C@H]2SC1 [Cefdinir] (20 µM) | 0 | 0 | 0.757 | 0 | 1.22 (inactive) | 0.0307 (active) | 0.04 (active) | 0.208 (active) | 0.979 (inactive) | 0.77 (inactive) | 1.03 (inactive) | 0.0439 (active)
C[C@H]1[C@@H](O)O[C@@H]2O[C@@]3(C)CC[C@H]4[C@H](C)CC[C@@H]1[C@@]24OO3 [Artenimol] (20 µM) | 1.03 | 1.03 | 0.982 | 1.04 | 1.01 (inactive) | 0.991 (inactive) | 1.01 (inactive) | 1.02 (inactive) | 1.01 (inactive) | 1.02 (inactive) | 1.01 (inactive) | 0.965 (inactive)
CC(C)(C)NC[C@H](O)COc1ccccc1C1CCCC1 [Penbutolol sulfate] (20 µM) | 0.971 | 1.21 | 0.985 | 0.952 | 1.02 (inactive) | 1.03 (inactive) | 1.11 (inactive) | 1.1 (inactive) | 0.997 (inactive) | 1.02 (inactive) | 0.98 (inactive) | 1.25 (inactive)
CCCN(CCC)S(=O)(=O)c1ccc(C(=O)O)cc1 [Probenecid] (20 µM) | 1.04 | 1.02 | 1.17 | 1.09 | 0.92 (inactive) | 0.999 (inactive) | 1 (inactive) | 0.984 (inactive) | 1 (inactive) | 1.04 (inactive) | 1.02 (inactive) | 1.02 (inactive)
CC(C)NC[C@H](O)COc1cccc2ccccc12 [(S)-(-)-Propranolol hydrochloride] (20 µM) | 0.943 | 1.03 | 1.07 | 1.14 | 0.885 (inactive) | 1.02 (inactive) | 1 (inactive) | 0.986 (inactive) | 0.993 (inactive) | 0.968 (inactive) | 1.01 (inactive) | 1.02 (inactive)
CO/N=C(\C(=O)N[C@@H]1C(=O)N2C(C(=O)O)=C(COC(N)=O)CS[C@H]12)c1ccco1 [Cefuroxime sodium salt] (20 µM) | 0 | 0.0568 | 0.796 | 0.229 | 1.1 (inactive) | 0.031 (active) | 0.0602 (active) | 0.84 (inactive) | 1.03 (inactive) | 1.98 (active) | 1.07 (inactive) | 0.0618 (active)
CCN1CCN(C(=O)N[C@@H](C(=O)N[C@@H]2C(=O)N3[C@@H]2SC(C)(C)[C@@H]3C(=O)O)c2ccccc2)C(=O)C1=O [Piperacillin sodium salt] (20 µM) | 0 | 0.563 | 1.07 | 0 | 0.706 (inactive) | 0.0439 (active) | 0.0274 (active) | 1.17 (inactive) | 1.06 (inactive) | 1.84 (active) | 1.03 (inactive) | 0.0313 (active)
Clc1ccc2nsnc2c1NC1=NCCN1 [Tizanidine hydrochloride] (20 µM) | 0.00885 | 1.01 | 1.15 | 0.103 | 0.919 (inactive) | 0.0144 (active) | 0.0877 (active) | 0.984 (inactive) | 0.995 (inactive) | 0.983 (inactive) | 1.02 (inactive) | 0.0862 (active)
COc1ccc(NS(=O)(=O)c2ccc(N)cc2)nn1 [Sulfamethoxypyridazine] (20 µM) | 0.883 | 1.01 | 0.983 | 1.01 | 1.06 (inactive) | 1.03 (inactive) | 1.17 (inactive) | 1.02 (inactive) | 1.03 (inactive) | 1.07 (inactive) | 1.1 (inactive) | 1.44 (inactive)
CCCNC(C)C(=O)Nc1c(C)csc1C(=O)OC (stereo not drawn) [Articaine hydrochloride] (20 µM) | 0.923 | 1.08 | 1.03 | 1.12 | 0.917 (inactive) | 1.06 (inactive) | 1.06 (inactive) | 0.985 (inactive) | 0.992 (inactive) | 0.966 (inactive) | 1.01 (inactive) | 1.09 (inactive)
CCCCc1nc(Cl)c(CO)n1Cc1ccc(-c2ccccc2-c2nnn[nH]2)cc1 [Losartan] (20 µM) | 1.01 | 0.991 | 1.01 | 0.99 | 1.07 (inactive) | 0.975 (inactive) | 1.05 (inactive) | 1.01 (inactive) | 1.04 (inactive) | 0.99 (inactive) | 1 (inactive) | 1.06 (inactive)
C/C(=C(\CCOC(=O)c1ccccc1)SS/C(CCOC(=O)c1ccccc1)=C(/C)N(C=O)Cc1cnc(C)nc1N)N(C=O)Cc1cnc(C)nc1N [Bisbentiamine] (20 µM) | 0.925 | 0.985 | 0.994 | 1.01 | 1 (inactive) | 0.975 (inactive) | 0.917 (inactive) | 0.998 (inactive) | 0.999 (inactive) | 1.03 (inactive) | 0.983 (inactive) | 0.855 (inactive)
CCN(CC)CCCC(C)Nc1c2ccc(Cl)cc2nc2ccc(OC)cc12 (stereo not drawn) [Quinacrine dihydrochloride hydrate] (20 µM) | 1.09 | 1.03 | 0.892 | 1.36 | 1.03 (inactive) | 1.1 (inactive) | 1.07 (inactive) | 1.03 (inactive) | 0.928 (inactive) | 0.982 (inactive) | 0.996 (inactive) | 1.08 (inactive)
CCOC1O[C@H]([C@@H](COCc2ccccc2)OCc2ccccc2)[C@H](OCc2ccccc2)[C@H]1O (stereo partly drawn) [Tribenoside] (20 µM) | 0.917 | 0.959 | 0.99 | 0.972 | 1.06 (inactive) | 0.969 (inactive) | 0.966 (inactive) | 1 (inactive) | 1.03 (inactive) | 1.01 (inactive) | 0.987 (inactive) | 0.961 (inactive)
Cc1cccc(C)c1OCC(C)N (stereo not drawn) [Mexiletine hydrochloride] (20 µM) | 0.941 | 1.02 | 1.15 | 0.936 | 0.934 (inactive) | 0.991 (inactive) | 1.02 (inactive) | 0.985 (inactive) | 0.998 (inactive) | 1.03 (inactive) | 1.02 (inactive) | 1.07 (inactive)
Cc1ccc(O)c([C@H](CCN(C(C)C)C(C)C)c2ccccc2)c1 [Tolterodine tartrate] (20 µM) | 0.996 | 1.24 | 1.04 | 1.14 | 0.956 (inactive) | 1.01 (inactive) | 0.997 (inactive) | 1.27 (inactive) | 1.01 (inactive) | 0.926 (inactive) | 1 (inactive) | 0.994 (inactive)
COc1cccc2c1C(=O)c1c(O)c3c(c(O)c1C2=O)C[C@@](O)(C(C)=O)C[C@@H]3O[C@H]1C[C@H](N)[C@H](O)[C@H](C)O1 [Daunorubicin hydrochloride] (20 µM) | 0.967 | 0.972 | 0.997 | 1.13 | 1.01 (inactive) | 0.941 (inactive) | 0.986 (inactive) | 0.988 (inactive) | 1.02 (inactive) | 1.09 (inactive) | 1.04 (inactive) | 0.967 (inactive)
C=C(NC(=O)C(=C)NC(=O)c1csc(C2=N[C@@H]3c4csc(n4)[C@H]4NC(=O)c5csc(n5)[C@H]([C@](C)(O)[C@@H](C)O)NC(=O)[C@H]5CSC(=N5)/C(=C/C)NC(=O)[C@H]([C@@H](C)O)NC(=O)c5csc(n5)[C@]3(CC2)NC(=O)[C@H](C)NC(=O)C(=C)NC(=O)[C@H](C)NC(=O)[C@H]([C@@H](C)CC)N[C@@H]2C=Cc3c([C@H](C)O)cc(nc3[C@H]2O)C(=O)O[C@@H]4C)n1)C(N)=O [Thiostrepton] (20 µM) | 0.00647 | 1.05 | 1.14 | 0.164 | 0.968 (inactive) | 0.033 (active) | 0.0887 (active) | 1.03 (inactive) | 1.03 (inactive) | 1.02 (inactive) | 1.02 (inactive) | 0.084 (active)
O=C1CC2(CCCC2)CC(=O)N1CCCCN1CCN(c2ncccn2)CC1 [Buspirone hydrochloride] (20 µM) | 0.958 | 1.07 | 0.968 | 0.992 | 1.09 (inactive) | 1.05 (inactive) | 1.05 (inactive) | 1.02 (inactive) | 1.01 (inactive) | 1.05 (inactive) | 0.99 (inactive) | 1.05 (inactive)
NC(N)=Nc1nc(CSCC/C(N)=N/S(N)(=O)=O)cs1 [Famotidine] (20 µM) | 0.878 | 0.928 | 0.855 | 0.824 | 1.04 (inactive) | 1.02 (inactive) | 1.03 (inactive) | 1.03 (inactive) | 0.999 (inactive) | 0.975 (inactive) | 0.99 (inactive) | 1.07 (inactive)
CCN1CCN(c2cc3c(cc2F)c(=O)c(C(=O)O)cn3C2CC2)CC1 [Enrofloxacin] (20 µM) | 0.0184 | 0.0344 | 0.107 | 1.29 | 0.0794 (active) | 0.0498 (active) | 0.982 (inactive) | 0.658 (inactive) | 0.619 (active) | 0.204 (active) | 0.938 (inactive) | 1.05 (inactive)
CC(NCCc1ccc(O)cc1)C(O)c1ccc(O)cc1 (stereo not drawn) [Ritodrine hydrochloride] (20 µM) | 0.998 | 0.987 | 0.985 | 0.697 | 0.979 (inactive) | 1 (inactive) | 1.02 (inactive) | 0.985 (inactive) | 1.01 (inactive) | 1.01 (inactive) | 1.01 (inactive) | 1.05 (inactive)
